The panel holds about 83,000 compounds, 20% with a hit somewhere; the sample as a whole holds those more often.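 Negative percent growth values reflect cell death: -40 means 40% of the cells present at the start died, and -100 means all died.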 A number with no mark means an inactive call. Activity calls are given as the source filed them. Rule for the calls: active = growth percent below 10; inactive = the rest.

Common to all, as to test: NCI-60 one-dose screen, 48 h (100 = growth as untreated, 0 = no growth, -100 = all killed)
Holding throughout (details): 10 µM unless noted

Assay [1] deals with SR leukemia.
Assay [2] concerns RPMI-8226 leukemia.
Assay [3] concerns OVCAR-8 ovarian.
In assay [4] the test system is OVCAR-5 ovarian.
In assay [5] the test system is OVCAR-4 ovarian.
For assay [6], the system named is SK-OV-3 ovarian.
In assay [7] the test system is IGROV1 ovarian.
For assay [8], the system named is OVCAR-3 ovarian.
Assay [9] deals with HS 578T breast.
The test system of assay [10] is NCI/ADR-RES ovarian.
Assay [11] relates to T-47D breast.
For assay [12], the system named is BT-549 breast.
In assay [13] the test system is MDA-MB-435 melanoma.
The subject of assay [14] is SW-620 colon.
Assay [15] relates to MCF7 breast.
Assay [16] deals with HCT-116 colon.
The test system of assay [17] is HCC-2998 colon.
The subject of assay [18] is KM12 colon.

With `O=C(C1=Cc2cc3ccccc3n2Cc2cnnn21)c1ccc(F)cc1`, the growth in [1] was 87.6%; in assay [2], 92.4%; in assay [3], 99.4%; in assay [4], 115%; in assay [5], 95%; in [6], 94.6%. Moreover, the growth was 90% in [7]; 104% in assay [8]; 90.8% in [9]; 101% in assay [10]; 95% in assay [11]; 94.9% in [12]. In addition, the growth in assay [13] is 97.5%; in assay [14], 108%; in assay [15] it was 94%; in assay [16] it was 97.9%; in assay [17] it was 110%; in assay [18] it was 90.8%.

In the case of `C=C1C(=O)O[C@H]2[C@H]1CC/C(COC(=O)NCc1ccc(Cn3c(=O)sn(-c4ccc(I)cc4)c3=O)cc1)=C\CC[C@@]1(C)O[C@@H]21`, the growth in [1] was 63%; in [2], 7.56% (active); in [3], 82.1%; in assay [4], 96.5%; in assay [5], 58.9%; in [6], 100%. In addition, the growth in assay [7] is 67.5%; in assay [8], 23.7%; in assay [9], 85.7%; in assay [10], 106%; in assay [11], 45.2%; in [12], 74.5%. Also, the growth was 80.9% in assay [13]; 3.86% (active) in assay [14]; 38.6% in assay [15]; 28.3% in assay [16]; 105% in [17]; 98.4% in assay [18].

As for `COc1ccc(Cl)cc1Nc1nc(C(F)(F)F)ccc1C(=O)N/N=C/c1ccc([N+](=O)[O-])cc1`, the growth in assay [1] was 0.718% (active); in [2], -49.7% (active); in [3], 9.77% (active); in assay [4] it was 4.96% (active); in assay [5], -12.1% (active); in [6] it was 14.5%. In addition, the growth was -0.273% (active) in [7]; -1% (active) in [8]; 3.18% (active) in assay [9]; 2.09% (active) in [10]; 7.15% (active) in [11]; 18.6% in assay [12]. Further, the growth in assay [14] was 5.81% (active); in [15] it was -8.58% (active); in assay [16] it was 11.3%; in assay [17], -27.8% (active); in [18] it was -3.54% (active).

As for `O=C1/C(=C/c2ccccn2)SC(=S)N1N1CCOCC1`, the growth is 108% in assay [1]; 105% in [2]; 98.9% in [3]; 97.9% in [4]; 107% in assay [5]; 101% in [6]. The growth in [7] was 94.1%; in assay [8] it was 99.5%; in [9], 96.7%; in assay [10] it was 104%; in assay [11], 99.4%; in [12], 99.9%. Further, the growth in assay [13] was 103%; in assay [14], 97.6%; in assay [15], 87.4%; in assay [16], 104%; in assay [17], 97.7%; in assay [18] it was 103%.

As to `O=C(/C=C/c1cn(-c2ccccc2)nc1-c1ccccc1)CCC(=O)NO`, the growth in [1] was 82.3%; in assay [2], 99.3%; in [3], 97.2%; in assay [4], 118%; in assay [5] it was 112%; in assay [6], 98.8%. Besides, the growth is 104% in assay [7]; 99% in assay [8]; 95.3% in assay [9]; 101% in assay [10]; 96.7% in [11]; 101% in assay [12]. The growth is 112% in assay [13]; 108% in assay [14]; 91.6% in assay [15]; 84% in assay [16]; 111% in assay [17]; 96.9% in assay [18].

As to `Cc1ncc(C(=O)Nc2ccc(CN3CCN(C)CC3)c(C(F)(F)F)c2)cc1C#Cc1cnc(N)c2ccc(C#N)cc12`, the growth was 4.87% (active) in assay [1]; 7.42% (active) in assay [2]; 3.22% (active) in assay [3]; -24.7% (active) in [4]; -7.66% (active) in assay [5]; -14.6% (active) in [6]. Further, the growth in assay [7] is -43.9% (active); in assay [8], 25%; in assay [9] it was -8.89% (active); in assay [10], 39%; in [11], 19%; in assay [12], 43.5%. Moreover, the growth is -28.4% (active) in [13]; 6.41% (active) in assay [14]; 11.5% in assay [15]; -19.9% (active) in assay [16]; 34.1% in [17]; 3.87% (active) in assay [18].

For the compound `Nc1ccc(-c2ccncc2)cc1NC(=O)N1CCCC1`, the growth in assay [1] was 91.8%; in assay [2] it was 82.2%; in assay [3] it was 85.3%; in [4] it was 109%; in assay [5], 101%; in assay [6], 92.2%. Further, the growth in assay [7] was 99.4%; in assay [8], 99.3%; in [9] it was 93.7%; in assay [10], 81.8%; in assay [11], 81.9%; in [12] it was 104%. Moreover, the growth was 96.3% in assay [13]; 98.2% in [14]; 87% in assay [15]; 86.8% in assay [16]; 94.4% in [17]; 94.6% in assay [18].

The values above are taken from PubChem BioAssay (NCI).
